Compounds with a hit are over-represented: about 4.8% of the library has one in this group of screens.
DAX1 inh-1: DAX1 (NR0B1) inhibitors, primary screen, cell-based, HEK293, Gal4-DAX1, luciferase luminescence; Nuclear receptor subfamily 0 group B member 1 (Homo sapiens), P51843; HEK293 Gal4-DAX1 luciferase reporter; inhibition, % at 6.75 µM; 0.99% of 340,000 active; AID 504766, 2011;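 active = inhibition above the mean over all tested compounds plus 3 SD, cut at about 4.2% in these data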;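 note: 0% = DAX1-transfected cells with DMSO and 100% = empty-vector control cells with DMSO; inhibition shows as a rise in luminescence from relieved DAX1 repression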
Target sequence (P51843 207-470 limits assumed): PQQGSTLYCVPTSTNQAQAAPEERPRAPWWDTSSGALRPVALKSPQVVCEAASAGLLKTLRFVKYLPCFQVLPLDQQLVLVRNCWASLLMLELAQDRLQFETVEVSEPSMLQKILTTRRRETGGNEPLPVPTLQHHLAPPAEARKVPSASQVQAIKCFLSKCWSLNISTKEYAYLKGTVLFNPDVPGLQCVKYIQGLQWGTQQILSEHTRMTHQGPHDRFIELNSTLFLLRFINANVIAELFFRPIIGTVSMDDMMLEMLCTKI
DAX1 inh-2: DAX1 (NR0B1) inhibitors on StAR promoter, primary screen, cell-based, luminescence, SF-1 (NR5A1), full-length DAX-1; HEK293T StAR-luciferase reporter, SF-1/DAX-1 repression relief; inhibition, % at 6.8 µM; 1.1% of 370,000 active; AID 652010, 2013;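 active = inhibition above the mean over all tested compounds plus 3 SD, cut at about 3.6% in these data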;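 note: 0% = DAX-1 cells with DMSO and 100% = cells lacking DAX-1 with DMSO; higher inhibition means more luminescence from relief of DAX-1 repression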
ssDAF12 agonist: S. stercoralis DAF-12 nuclear receptor activators, primary screen, cell-based, luminescence, HEK293, GRIP1 co-expression, lit1-tk-luc | 1% of 370,000 active | Nuclear hormone receptor DAF-12 (Strongyloides stercoralis) | HEK293 ssDAF-12/GRIP1 lit1-tk-luc reporter; % of 3 µM dafachronic acid response | activation, % at 6.8 µM;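 active = activation above the mean over all tested compounds plus 3 SD, cut at about 0.9% in these data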;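 note: 0% = DMSO-only wells and 100% = 3 µM delta7-dafachronic acid wells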
hgDAF-12 ag: H. glycines DAF-12 receptor agonists, primary screen, cell-based, luminescence, HEK293, GAL4 fusion, UAS-luciferase. Nuclear hormone receptor DAF-12 (Heterodera glycines), GAL4 fusion. HEK293 GAL4-hgDAF12 UAS-luciferase reporter, agonist luminescence; normalized to butyrate control. activation, % at 6.8 µM. 1.8% of 370,000 active. AID 687014, 2013;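 active = activation above a cutoff set at the mean of all screened compounds plus 3 SD, cut at about 10% in these data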;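 note: 0% = DMSO wells and 100% = sodium butyrate wells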
hcDAF12 agonist: H. contortus DAF-12 nuclear receptor activators, primary screen, cell-based, luminescence, HEK293, lit1-tk-luc reporter; activation, % at 6.8 µM; AID 652067, 2013; 1.4% of 370,000 active; HEK293 hcDAF-12 lit1-tk-luc reporter; 0% DMSO, 100% Δ7-dafachronic acid;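 active = activation above the mean of all tested compounds plus 3 SD, cut at about 5.5% in these data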;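 note: 100% = response to 3 µM Δ7-dafachronic acid high control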
SMARCA2 activ: SMARCA2 (BRM) function activators, primary screen, cell-based, luminescence, high throughput. 1% of 370,000 active. MG213 cells, MMTV-luciferase reporter, dexamethasone, overnight. activation, % at 9.1 µM. AID 652017, 2013; in the data active = activation above about 7.8%;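 note: 0% = vehicle wells and 100% = reference activator wells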
Numbers without * were called inactive; / = no result given.

SMILES | DAX1 inh-1 | DAX1 inh-2 | ssDAF12 agonist | hgDAF-12 ag | hcDAF12 agonist | SMARCA2 activ
N#CCCC#N | / | 0 | -1 | 1 | -2 | 0
CC1=CC(=O)NP(=O)(Oc2ccc3ccccc3c2)N1 (stereo not given) | 0 | 1 | -1 | 0 | -1 | 3
c1ccc2c(CNC3CCCCCC3)c[nH]c2c1 | -1 | 0 | 0 | 0 | 5.7* | 3
COc1ccccc1N | / | 0 | -2 | -3 | -1 | 2
CC1(CCCc2ccc(N(CCCl)CCCl)cc2)NC(=O)NC1=O (stereo not given) | 0 | 1 | -1 | 0 | 1 | 1
COc1cc(CCN)c(OC)cc1C | / | 1 | -1 | 0 | -1 | -4
CC/C(=N\Nc1cccc2ccccc12)c1c(O)[nH]c(=O)[nH]c1=O | -3 | -1 | 1.3* | 1 | 2 | -2
COc1ccc(NC(=S)NC(NC(=O)CF)C(Cl)(Cl)Cl)cc1[N+](=O)[O-] (stereo not given) | 4.6* | 0 | -2 | 4 | -1 | -2
COc1ccc2c(C)c(CCC(=O)N3C[C@H]4C[C@@H](C3)c3cccc(=O)n3C4)c(=O)oc2c1 | 5.7* | 1 | -1 | 4 | -2 | -1
C=Cn1ccnc1P(=S)(c1ccc(Cl)cc1)c1nccn1C=C | 5.2* | 0 | 0 | 0 | 0 | -2
CC(=O)C1=C(C)OC(N)=C(C(=O)OC(C)C)C12C(=O)Nc1ccccc12 (stereo not given) | 0 | 0 | -1 | 1 | 6.2* | 0
CC1=NCCc2c1[nH]c1ccccc21 | 0 | 0 | 1.0* | -1 | 6.3* | 1
Cc1cc(N2CCNC[C@H]2C)ccc1N1CC[C@@H](O)C1 | / | -1 | -1 | 3 | 4 | -2
Cc1ccccc1-n1c(O)c(/C=N/NC(=O)c2ccncc2)c(=O)[nH]c1=O | 4.4* | 0 | -1 | -1 | 0 | 4
COc1ccc(C2=CC(c3ccc4c(c3)OCO4)c3c(c4ccccc4oc3=O)O2)cc1OC (stereo not given) | 2 | 0 | 0 | 0 | -2 | 1
O=C1C2CC=CCC2C(=O)N1SC(Cl)(Cl)Cl (stereo not given) | / | -3 | -2 | -3 | -2 | 2
C[C@@H]1CNCCN1c1ccc(N2CC[C@H](O)C2)c(C#N)c1 | / | 0 | -1 | 0 | -2 | -1
COC(=O)C1=C(N)Oc2cc(C)oc(=O)c2C12C(=O)Nc1ccccc12 (stereo not given) | 0 | 0 | 1.0* | -2 | 5 | -2
Cc1ccc(N2C(=O)NC(=O)/C(=C\c3cn(CC(=O)O)c4ccccc34)C2=O)cc1 | 2 | 0 | 1.4* | 2 | 4 | 0
COc1cccc(OCc2cc(C(=O)N3C[C@H]4C[C@@H](C3)c3cccc(=O)n3C4)no2)c1 | 3 | 1 | 1.5* | 13* | 5.6* | 4
O=C(NC1CN2CCC1CC2)c1ccc(Cl)cc1 (stereo not given) | / | -1 | -1 | 2 | 0 | -1
COC(=O)C1=C(c2ccc(OC(F)(F)F)cc2)C[C@@H]2CC[C@H]1N2C(=O)N1CCc2cc(OC)c(OC)cc2C1 | / | -1 | -1 | -3 | -3 | 0
COC(=O)[C@H]1C[C@@]2(C)c3ccccc3N[C@H]2N1 | / | 1 | -1 | 1 | 5 | 0
Cc1nn(CC(C)C)c(Cl)c1C(=O)NC1CCC(C)CC1 (stereo not given) | 1 | 4.2* | 1 | 6 | 4 | 6
C[C@H]1CNCCN1c1ccc(N2CC[C@H](O)C2)c(C#N)c1 | / | -1 | -1 | -2 | 0 | 1
SMILES | DAX1 inh-1 | DAX1 inh-2 | ssDAF12 agonist | hgDAF-12 ag | hcDAF12 agonist | SMARCA2 activ
CN1CCc2c([nH]c3ccccc23)C1 | -1 | -1 | -1 | 7 | 5 | 1
CC(=O)Nc1ccc(OC(=O)N(C)C)cc1 | 0 | 1 | -1 | 1 | -1 | -2
Cc1ccc(C2NC(=S)NC(c3ccc(C)cc3)C23C(=O)NC(=O)NC3=O)cc1 (stereo not given) | 4.3* | 0 | -1 | 1 | 2 | -2
COc1ccc2c(c1)C(NC(C)=O)CCc1cc(OC)c(OC)c(OC)c1-2 (stereo not given) | 1 | 3.9* | 0 | -3 | 0 | -2
COc1ccc(C(=O)C2CCCN(CC3CCCCC3)C2)cc1OC (stereo not given) | / | 3.9* | -1 | 4 | 2 | 0
Cc1cc(O)c2c(c1)C(=O)[C@@]13C(=C2O)C(=O)[C@H]2C(O)[C@@H]1[C@H]1C(O)[C@@H]3C(=O)C3=C(O)c4c(O)cc(C)cc4C(=O)[C@@]312 (stereo not given in full) | / | -5 | -1 | -11 | -3 | -5
CCCCn1c(=O)c(C(=O)NCCc2ccccc2)c(O)c2ccccc21 | 5.1* | 0 | -2 | 1 | -2 | -2
CN1CCN(C(=O)COc2ccc(-c3nc4ccccc4s3)cc2)CC1 | -4 | 3.9* | 0 | 11* | 5 | 4
CNC(=O)c1cccn(Cc2ccc(C(F)(F)F)cc2)c1=O | 1 | -1 | 2.4* | -4 | 0 | -3
COc1ccc2[nH]c3c(c2c1)CCNC3C (stereo not given) | 2 | -1 | 0 | -1 | 5.7* | -2
COC(=O)C1C(c2ccc(Cl)cc2)CC2CCC1N2C (stereo not given) | / | 1 | -1 | -3 | 2 | 6
COc1ccc(CN2CCN(c3ccccc3F)CC2)cc1O | 4.5* | 0 | -1 | 0 | -1 | 1
CC[C@@H]1C[C@H]2CC[C@H](O2)[C@H](C)C(=O)O[C@@H](C)C[C@@H]2CC[C@@H](O2)[C@@H](C)C(=O)O[C@H](C)C[C@H]2CC[C@H](O2)[C@H](C)C(=O)O[C@@H](C)C[C@@H]2CC[C@@H](O2)[C@@H](C)C(=O)O1 | / | -6 | -3 | -11 | -6 | -6
COc1ccc(N=Nc2c(O)[nH]c(=S)[nH]c2=O)cc1 | 3 | 3.9* | -1 | 8 | 2 | 5

Source: PubChem (The Scripps Research Institute Molecular Screening Center)
